HTR5A inv ag = HTR5A inverse agonists in luminescence cell assay, primary screen, counter-screen for OPRM1-OPRD1 heterodimer inverse agonist project, full-deck HTS. inhibition, % at 9.3 µM. 340,000 tested, 0.083% active. AID 504634, 2011. HTR5A cell line, inverse agonism; in the data active = inhibition mostly above about 23%, no sharp cut-off; inactive = mostly below about 18%;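 note: 0% = cells with DMSO and 100% = no-cell wells with DMSO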
bovine MsrA act = bovine MsrA enzyme activators, primary screen, biochemical, absorbance, HTS; activation, % at 10.6 µM; 360,000 tested, 0.3% active; purified bovine MsrA, absorbance read-out; in the data active = activation above about 7.5%;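 note: 0% = vehicle and 100% = reference activator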
MsrA inh = bovine MsrA enzyme inhibitors, primary screen, biochemical, absorbance, HTS; inhibition, % at 15.5 µM; 360,000 tested, 0.75% active; AID 651718, 2012; Methionine sulfoxide reductase A (Bos taurus); purified bovine MsrA, absorbance read-out;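 note: 0% = vehicle wells with enzyme and 100% = reference inhibitor wells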
OPRM1-OPRD1 inv = inverse agonists of MOR-DOR heterodimerization, primary screen, cell-based, luminescence; Mu-type opioid receptor (Homo sapiens) + Delta-type opioid receptor (Homo sapiens), …; cell-based MOR-DOR heterodimer luminescence, inverse agonism; inhibition, % at 9.3 µM; 340,000 tested, 0.21% active; AID 504357, 2011; in the data active = inhibition above about 22%, passing the limit was not always enough;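 note: 0% = cells with DMSO and 100% = wells without cells with DMSO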
Target sequence (P35372 whole entry, looked up): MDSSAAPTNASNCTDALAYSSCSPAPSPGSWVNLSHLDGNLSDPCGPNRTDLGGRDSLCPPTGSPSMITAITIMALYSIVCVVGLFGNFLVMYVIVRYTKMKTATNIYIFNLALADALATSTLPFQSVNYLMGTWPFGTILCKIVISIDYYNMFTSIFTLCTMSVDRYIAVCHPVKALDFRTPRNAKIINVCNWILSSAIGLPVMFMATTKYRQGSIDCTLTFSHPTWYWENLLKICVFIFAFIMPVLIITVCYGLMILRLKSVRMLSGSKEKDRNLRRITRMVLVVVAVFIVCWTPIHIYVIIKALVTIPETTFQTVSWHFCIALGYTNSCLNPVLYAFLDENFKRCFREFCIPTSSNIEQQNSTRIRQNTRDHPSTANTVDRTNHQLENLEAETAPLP
Target sequence (P41143 whole entry, looked up): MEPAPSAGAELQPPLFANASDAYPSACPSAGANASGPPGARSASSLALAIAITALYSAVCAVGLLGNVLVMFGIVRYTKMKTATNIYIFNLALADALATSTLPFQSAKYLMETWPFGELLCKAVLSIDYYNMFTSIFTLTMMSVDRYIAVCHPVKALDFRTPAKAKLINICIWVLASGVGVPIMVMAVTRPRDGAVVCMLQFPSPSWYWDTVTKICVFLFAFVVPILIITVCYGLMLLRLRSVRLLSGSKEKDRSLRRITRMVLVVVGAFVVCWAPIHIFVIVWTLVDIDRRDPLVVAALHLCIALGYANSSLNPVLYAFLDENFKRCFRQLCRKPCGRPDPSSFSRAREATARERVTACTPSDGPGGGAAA
MOR-DOR ag = agonists of OPRM1-OPRD1 heterodimerization, primary screen, cell-based, luminescence | activation, % at 9.3 µM | Mu-type opioid receptor (Homo sapiens) + Delta-type opioid receptor (Homo sapiens), … | cells | 340,000 tested, 0.3% active | AID 504326, 2011; in the data active = activation above about 18%;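 note: 0% = vehicle-treated cells and 100% = reference agonist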
HTR5A ag ctr = HTR5A agonists in luminescence cell assay, primary screen, counter-screen for OPRM1-OPRD1 heterodimer agonist project, full-deck HTS | 5-hydroxytryptamine receptor 5A (Homo sapiens), P47898 | cell-based | activation, % at 9.3 µM | 340,000 tested, 0.61% active | AID 504692, 2011; in the data active = activation mostly above about 9.5%, no sharp cut-off; inactive = mostly below about 7.6%;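 note: 0% = cells with vehicle only and 100% = reference agonist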
MsrA inh confirm = bovine MsrA inhibitors, retest, confirmation, biochemical, absorbance, HTS; shares compounds with MsrA inh; purified bovine MsrA, absorbance read-out; inhibition, % at 15.5 µM; 2,300 tested, 41% active;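 note: coupled to thioredoxin reductase with NADPH and selenocystamine and DMSO as substrate; 0% = vehicle only and 100% = full effect of reference inhibitor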
An asterisk follows results filed as active; x = not tested or not shown. Compounds with a hit are over-represented: about 1.9% of the library has one in this group of screens. Cut-off read from the data, not from the text of the source, unless noted: active = inhibition above about 4.5%; inactive = the rest.

SMILES | HTR5A inv ag | bovine MsrA act | MsrA inh | OPRM1-OPRD1 inv | MOR-DOR ag | HTR5A ag ctr | MsrA inh confirm
COc1ccc(NC2=NC(=S)N(c3ccccc3C)C23CCCCC3)cc1 | -24.2 | -1.8 | 1.8 | -31.1 | 6.0 | 5.0 | x
COc1ccc(/C=N/Nc2nc(N)cc(Cl)n2)cc1OC | 5.0 | -2.6 | 5.8* | 23.6 | -5.1 | -2.6 | 2.6
Cc1[nH]n(-c2ccc([N+](=O)[O-])cc2)c(=O)c1C=NCC1CCCO1 (stereo not given) | x | -10.3 | 6.8* | x | x | x | 5.3*
COc1ccc2cc3cc(C(=O)NCc4ccco4)oc3nc2c1 | 2.5 | -3.1 | 4.8* | -4.7 | 0.8 | -3.0 | 2.1
O=C(Nc1ccccc1)N1c2ccccc2SC1c1ccco1 (stereo not given) | x | x | -0.5 | x | x | x | x
COc1cc(C2C(C#N)=C(C)NC3=C2C(=O)CC(C)(C)C3)cc(OC)c1O (stereo not given) | -25.8 | -10.1 | 1.4 | -12.8 | 2.2 | 7.2 | x
CCn1c(Sc2nc(C)nc3scc(-c4cccs4)c23)n[nH]c1=O | 4.2 | -6.6 | 10.2* | 6.0 | -1.0 | 2.3 | 10.0*
OCC(CCc1c[nH]c2ccccc12)c1c[nH]c2ccccc12 (stereo not given) | x | x | -0.7 | x | x | x | x
O=C(N/N=C\c1c[nH]c2ccccc12)c1ccc(O)cc1 | -5.3 | -5.0 | 5.3* | 12.4 | -2.1 | 1.4 | 4.1
CN(C)c1ccc(/C=N/NC(=O)c2ccc3nc[nH]c3c2)cc1 | -7.9 | -3.3 | 4.9* | 8.2 | -1.7 | -2.6 | 4.9*
Nc1ccn([C@@H]2O[C@H](C(=O)N[C@H](Cc3ccccc3)C(=O)NCC(=O)N3CCOCC3)[C@@H](O)[C@H]2O)c(=O)n1 | x | x | 0.7 | x | x | x | x
CCOC(=O)c1ccc2c(c1)n(CCCS(=O)(=O)[O-])c(/C=C/c1ccc(Cl)cc1)[n+]2CC | -9.4 | -3.8 | 5.6* | 7.9 | -1.6 | 3.2 | 5.4*
N#C/C(=C(/O)CN1CCOCC1)c1nc2ccccc2s1 | -4.8 | -14.3 | 4.8* | 13.3 | -3.1 | 1.9 | 3.5
O=C(Nc1ccc2nc(-c3ccc(Br)o3)[nH]c2c1)c1ccco1 | 1.1 | -9.1 | 6.5* | 9.1 | -2.0 | 0.9 | 6.6*
COc1ccc(/C=N/NC(=S)SC)cc1OC | -1.2 | -4.2 | 6.2* | -14.1 | 2.0 | 3.1 | 4.3
COc1ccc(-n2cc(CNCCc3cnc[nH]3)c(-c3cccc(F)c3)n2)cc1 | -14.2 | -9.8 | -0.3 | 19.1 | -4.0 | 1.9 | x
Cc1ccc(C(=O)N/N=C/c2ccc(N3CCOCC3)cc2)c(C)c1 | -6.8 | -1.6 | 5.5* | 1.1 | -0.2 | 2.6 | 3.6
CCOC(=O)/C(C#N)=C/Nc1ccsc1C(C)=O | -13.4 | -7.9 | 13.7* | 14.4 | -2.7 | 5.8 | 7.2*
COC(=O)[C@]12C[C@H](CC(=O)NCC34CC5CC(CC(C5)C3)C4)C(=O)N(CCC3=CCCCC3)C1=C[C@H](C(C)(C)C)O[C@@H]2C | x | x | -0.2 | x | x | x | x
CN(C)c1ccc(/C=C/C=N/Nc2nc(N3CCOCC3)nc(N3CCOCC3)n2)cc1 | -15.1 | -2.6 | 6.0* | 0.2 | -0.1 | 1.3 | 4.1
CC(C)=CCC/C(C)=C/CN1C(=O)N(c2ccc(F)cc2)[C@H]2C[C@@H](c3ccccc3)[C@@H](C)[C@@H](C(=O)N3CCOCC3)C[C@H]21 | x | x | 0.6 | x | x | x | x
O=C(Nc1c(F)c(F)c(F)c(F)c1F)OC[C@@H]1CSCCS(=O)(=O)N1 | x | x | -1.6 | x | x | x | x
C/C(CCCO)=N/Nc1ccc([N+](=O)[O-])cc1[N+](=O)[O-] | -7.6 | -3.8 | 13.8* | -17.6 | 3.5 | 1.1 | 7.0*
CCNc1nc(NCC)nc(N/N=C/c2ccc(OC)cc2)n1 | x | -5.2 | 0.7 | x | x | x | x
COc1cc(/C=N/NC(=S)Nc2cccc(C(=O)O)c2)ccc1O | 38.2 | -5.6 | 5.1* | 11.3 | -2.5 | -0.2 | 5.6*
SMILES | HTR5A inv ag | bovine MsrA act | MsrA inh | OPRM1-OPRD1 inv | MOR-DOR ag | HTR5A ag ctr | MsrA inh confirm
COc1ccc(-c2ccc3c(N)c(C(=O)c4ccc(OC)c(OC)c4)sc3n2)cc1 | 8.4 | -3.7 | 0.4 | -72.9 | 13.5 | 10.1 | x
Cc1cccc(C)c1NC(=O)C(CCc1ccccc1)N1CCN(CCN(C)C)CC1 (stereo not given) | x | x | 0.2 | x | x | x | x
Cc1ccc2oc(-c3ccco3)cc(=O)c2c1 | -2.8 | -5.7 | 7.7* | -3.8 | 0.8 | 1.1 | 5.4*
Cc1ccc(Cl)cc1NC(=O)N(C)CCOC(=O)Nc1cccc(Cl)c1 | x | x | 0.9 | x | x | x | x
O=C(O)c1ccc(/C=N/NC(=S)NCCN2CCOCC2)cc1 | -14.5 | -11.9 | 6.1* | 1.2 | -0.3 | 8.2 | 1.8
C/C(=N\NC(=O)c1cccc(C)c1)c1ccc(N2CCOCC2)cc1 | -2.0 | -10.8 | 5.3* | -1.6 | 0.3 | 0.2 | 2.8
O=C(CCN1C(=O)/C(=C\C=C\c2ccccc2)SC1=S)Nc1ccc(C(=O)O)cc1 | 27.0 | -4.0 | 0.3 | 8.0 | -2.4 | -4.1 | x
COc1ccc(-c2cc3ccc(OCc4nn[nH]n4)cc3oc2=O)cc1OC | -6.3 | -5.2 | 6.5* | 14.4 | -2.9 | 5.1 | 4.0
O=C(O)c1ccccc1NS(=O)(=O)c1ccc(NN=Cc2ccccc2F)c([N+](=O)[O-])c1 | -3.4 | -6.8 | 5.3* | 1.4 | -0.4 | -2.1 | 3.0
COC(=O)c1cc2c(c3c4cc(F)ccc4n(C(=O)c4ccccc4)c13)C(=O)N(C1CCCCC1)C2 | x | x | 1.2 | x | x | x | x
COC(=O)[C@]12C[C@H](CC(=O)NCc3cccc(C(F)(F)F)c3)C(=O)N(CCC3=CCCCC3)C1=C[C@H](C(C)(C)C)O[C@@H]2C | x | x | 0.6 | x | x | x | x
CN1CCCCC(NC(=O)c2ccccc2)C1=O (stereo not given) | x | x | 0.3 | x | x | x | x
CCOc1cc(N2CCOCC2)c(OCC)cc1NC(=O)COc1ncnc2ccccc12 | -7.9 | -2.3 | 0.8 | 7.1 | -1.6 | -5.1 | x
COc1ccc(C2CC(=O)C(c3cccc(Cl)c3)=CN2Cc2ccccc2)cc1 (stereo not given) | x | x | 1.1 | x | x | x | x
C[C@@H]1CN([C@@H](C)CO)C(=O)c2cc(Br)cnc2O[C@@H]1CN(C)C(=O)c1ccc(F)cc1 | x | x | -0.7 | x | x | x | x
COc1ccc(/C(O)=C2/C(=O)C(=O)N(CCCN3CCOCC3)C2c2ccc(Cl)cc2)cc1 (stereo not given) | x | -3.3 | 6.8* | x | x | x | 1.9
C/C(=N\NC(=S)Nc1cccc(C)c1)c1cc2ccccc2o1 | 3.9 | 0.5 | 2.4 | -31.2 | 5.9 | -1.4 | x
Cc1ccc(N=C2NC(=O)/C(=C\c3ccco3)S2)cc1 | 2.7 | -1.7 | -0.2 | -1.9 | 0.3 | -0.8 | x
Cc1cc(N2CCNC[C@H]2C)ccc1N1CCN(Cc2ccccc2)[C@@H](C)C1 | x | x | 1.5 | x | x | x | x
C(=N\Nc1nc2ccccc2s1)/c1ccco1 | -9.5 | -15.1 | 6.2* | -14.3 | 2.5 | 0.8 | 5.5*
Fc1cccc(Cl)c1CN1CCN(c2ncc(Cc3ccccc3)cn2)CC1 | x | x | 2.3 | x | x | x | x

From PubChem BioAssay
